Experimental data published in ChEMBL document CHEMBL3988442, “University of Dundee, Small-Polar-MMV Screening Library” (2021).
Among all 48,000 compounds or so, about 13,000 (27%) showed an effect of 50% or more. Some of the results follow.

System: Wolbachia pipientis
Assay: Anti-Wolbachia Cell-Based Screen
Assay type: functional
Set-up: scale not given: in the data most compounds retested in dose-response had high values
Conditions: 5 µM

Row | Structure (SMILES) | Percent Effect [%]
1 | Cc1noc(C)c1CN1CCO[C@H]2CN(Cc3cccc(F)c3)C[C@H]21.O=C(O)C(F)(F)F.O=C(O)C(F)(F)F | 84.77
2 | CNC(=O)c1ccnc(CC2COc3c(cccc3OC)C2)c1 (stereo unspecified) | 100.6
3 | CCn1cc(CN2CCCCC2CCn2ccnc2C)cc1C#N (stereo unspecified) | -5.966
4 | CC(C)c1nc(C(=O)N2CCCC(n3cncn3)C2)c[nH]1 (stereo unspecified) | 7.683
5 | CC(C)OCCCNC(=O)N(C)C(C)c1ccc(-n2cncn2)cc1 (stereo unspecified) | -7.098
6 | Cc1nc(CNCc2ccc(N3CCN(C)CC3)nc2)cs1 | -1.26
7 | CC(=O)Nc1ccc(S(=O)(=O)Nc2c(F)cccc2F)cc1 | 12.85
8 | Fc1ccc2[nH]c(C3CCCN3CCCn3cccn3)nc2c1 (stereo unspecified) | -31.47
9 | Cc1cc(C(=O)N2CCN(c3nc4c(C(C)C)cccc4s3)CC2)no1 | 100.9
10 | COc1cc2c(nn1)CCN(Cc1noc(CC(C)C)n1)C2 | -12.11
11 | Cc1nc(N2CCN(C(=O)c3cccs3)CC2)cc(-n2cccc2)n1 | 0.4402
12 | O=C(NC[C@]12COC[C@H]1CN(Cc1nccs1)C2)N1CCCC1.O=C(O)C(F)(F)F | 28.78
13 | N#CCCN(c1ccccc1)S(=O)(=O)CC1CCCCO1 (stereo unspecified) | -2.973
14 | Cl.O=C(NCC(F)F)c1cnc(C2CCCN2)cn1 (stereo unspecified) | 98.86
15 | O=C(NC1CC1)c1cc(Cl)ccc1-n1cnnn1 | 2.892
16 | CN1CCc2c(CNc3ncccn3)n[nH]c2C1.O=C(O)C(F)(F)F | -10.34
17 | COCCn1cnnc1C(C)NC(=O)c1[nH]c2c(C)cc(C)cc2c1C (stereo unspecified) | -15.82
18 | COc1ccc(C)cc1CSCCn1nc2ccccn2c1=O | 4.389
19 | O=C(NCC(O)c1ccoc1)Nc1c(F)cccc1F (stereo unspecified) | 35.5
20 | O=C(NCCn1ccnc1)N1CCN(Cc2cccnc2)CC1 | 109.3
21 | CC(CNC(=O)C1(c2ccc(F)cc2)CC1)CN1CCCC1=O (stereo unspecified) | -3.318
22 | O=C(CC1CCC2(CC1)CCN(Cc1nccs1)CC2)N1CC=CC1 | 106.8

Row | Structure (SMILES) | Percent Effect [%]
23 | O=C(C1CCC1)N1CCN(Cc2ccccc2F)[C@H]2CS(=O)(=O)C[C@H]21 | 4.948
24 | COc1ccc(C(O)CNC(=O)NCc2csc(C)n2)cc1 (stereo unspecified) | -1.772
25 | Cc1noc(-c2ccc(N3CCCC(C(=O)N4CCSCC4)C3)nc2)n1 (stereo unspecified) | -16.11
26 | CC(C)Sc1ncccc1C(=O)NCc1ccoc1 | 124.5
27 | CCN(Cc1cccc(Cl)c1)Cc1ncc(C(C)(C)C)o1 | -36.69
28 | COc1cccc2c1CCCCN2C(=O)c1oc(C)nc1C | -10.05
29 | CC(NC(=O)NCCCn1cccn1)c1ccc2c(c1)NC(=O)CO2 (stereo unspecified) | -10.21
30 | NC(=O)C1CCN(Cc2ccc(S(=O)(=O)N3CCCC3)o2)CC1 | -8.364
31 | O=C(CSc1nncs1)N1CCN(Cc2ccc(Cl)s2)CC1 | -21
32 | CN(C)[C@@H]1CCN(C(=O)NC2CCCC2)[C@H]1Cc1ccncc1.O=C(O)C(F)(F)F.O=C(O)C(F)(F)F | -4.406
33 | O=C(O)C(F)(F)F.O=C([C@H]1CCCO1)N1CCOC2(CCCN(c3ncccc3F)C2)C1 (stereo partly specified) | 94.35
34 | Cc1cc(C(=O)Nc2cnn(CC(=O)NC3CCCC3)c2)c(C)s1 | 2.888
35 | O=C1CCC2(CCCN(C(=O)c3ncc[nH]3)C2)CN1CCc1c[nH]cn1 (stereo unspecified) | 2.094
36 | CC(C)(C#N)C(=O)N1CCCC(c2cc(C(F)(F)F)[nH]n2)C1 (stereo unspecified) | -7.065
37 | CC(C)C(=O)NCc1ccccc1NS(=O)(=O)c1ccccc1 | -3.24
38 | Cc1cnn(CC2CCCN2C(=O)c2cc(C)nc3[nH]nc(C)c23)c1 (stereo unspecified) | 150.6
39 | C=C/C=c1\c(=C/C)oc2c(NCc3ccccc3)nc(C)nc12 | 116.4
40 | CCN1C(=O)C(c2ccccc2)CC12CCN(CCO)CC2.O=C(O)C(F)(F)F (stereo unspecified) | -6.556
41 | O=C(Nc1cc(C2CCOCC2)[nH]n1)c1ccc(Cl)cn1 | -26.34
42 | COc1ccc2cc(C3CN(C(=O)C4CCOCC4)CCO3)ccc2c1 (stereo unspecified) | -17.44
43 | CC1=Nc2c(c(O)nn2C(C)C)C(c2cccnc2)S1 (stereo unspecified) | 138.8
44 | Cc1ccc(C(=O)N(C)CCOc2ccccc2F)c(=O)[nH]1 | 95.48

Row | Structure (SMILES) | Percent Effect [%]
45 | O=C(Nc1cccc(F)c1)N1CCN(Cc2noc(C3CC3)n2)CC1 | -10.54
46 | COC(=O)c1ccc(CN2CCC(c3n[nH]c(C)n3)CC2)s1 | 96.4
47 | Cc1nc(CSCCC(=O)NCc2ccc(N(C)C)cc2)cs1 | 100.6
48 | CC(C)(C)NC(=O)C1CSCN1S(=O)(=O)c1ccc(F)cc1 (stereo unspecified) | 5.212
49 | Cn1cc(CN2CCCC(c3nccnc3-c3cccc(F)c3)C2)cn1 (stereo unspecified) | 135.8
50 | CCC(CC)NC(=O)Cn1cc(-c2ccccc2)cn1 | 106.4
51 | Cc1nc(-c2noc3ccc(C(=O)NCCN4CCOCC4)cc23)cs1 | -14.65
52 | CC(=O)N1CCC2(CC1)C(=O)N(c1cccnc1)c1ccc(F)cc12 | -4.26
53 | COc1cccc(NC(=O)N(CCO)C2CCc3ccccc32)c1 (stereo unspecified) | -4.61
54 | COc1ccc(CN(CC2CCCO2)c2nc3c(s2)c(C)nn3C)cc1 (stereo unspecified) | -25.43
55 | Cc1ccoc1C(=O)N1C[C@H]2CCC[C@@]2(COCc2ccncc2)C1.O=C(O)C(F)(F)F | 6.221
56 | CSCc1nc(CNC(=O)C2CCCN(C(=O)N(C)C)C2)cs1 (stereo unspecified) | 1.326
57 | O=C(c1csc(C2CC2)n1)N1CCCCC1Cn1cccn1 (stereo unspecified) | 99.33
58 | CC(C)S(=O)(=O)NCc1cccnc1Oc1ccc(F)cc1F | -8.317
59 | OCC(CO)N1CCC(c2nnc(Cn3ccnc3)n2C2CC2)CC1 | 11.43
60 | Cc1nc(CN2CCC3(CC2)CC(c2cccnc2)C(=O)N3C)cs1.O=C(O)C(F)(F)F.O=C(O)C(F)(F)F (stereo unspecified) | 114.5
61 | CNC(=O)CCN(C)c1nc(-c2ccncc2)nc2c1CCNC2 | 97.6
62 | O=C(C1=CCCC1)N1C[C@@H]2COC[C@]2(COc2ncccc2F)C1.O=C(O)C(F)(F)F | 91.91
63 | CCOc1ccc(N2CCCN=C2NC(=O)c2cccc(Cl)c2)cc1 | -0.7192
64 | Cn1ccnc1CN1CCC2(CC1)CN(Cc1cccnc1)C(=O)CO2.O=C(O)C(F)(F)F.O=C(O)C(F)(F)F | -2.822
65 | CCOC(=O)CC(C)Nc1nc(C(C)(C)C)nc2c1cnn2C (stereo unspecified) | -7.754
66 | Cc1nn(C)cc1-c1cc(C(F)(F)F)c2c(C)nn(CC(=O)O)c2n1 | 1.02
